Screening results from PubChem.
The list is not random: actives were taken first. Their share in the collection is about 2.2%.
GC-B act: human GC-B receptor activators, primary screen, HEK293 GC-B cells, cGMP TR-FRET, EC30 CNP. Atrial natriuretic peptide receptor 2 (Homo sapiens), P20594. 0% at EC30 CNP, 100% saturating CNP. activation, % at 10 µM. 370,000 compounds, 0.11% hits. AID 1920062, 2024;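 active = activation at 10 µM reaching about 35% in either raw or pattern-adjusted values, limit read from the data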
ADAM17 inh: ADAM17 inhibitors, primary screen, biochemical, QFRET; Disintegrin and metalloproteinase domain-containing protein 17 (Homo sapiens), P78536; recombinant ADAM17, EDANS/DABCYL FRET peptide cleavage; inhibition, % at 6.95 µM; 370,000 compounds, 0.83% hits;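 active = inhibition above the mean of compounds lying between control limits plus 3 SD, set per campaign, cut at about 8.5% in these data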;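 note: 0% = DMSO-only wells as the low control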
KLK7 zymogen act: proKLK7 zymogen activators, primary screen, biochemical, fluorescence intensity; activation, % at 7 µM; purified proKLK7, EDANS-DABCYL substrate fluorescence; 100% is mature enzyme control, 0% vehicle; 370,000 compounds, 0.9% hits; Kallikrein-7 (Homo sapiens), P49862; AID 652039, 2013;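 active = activation above the mean of all tested compounds plus 3 SD, computed per campaign excluding outliers beyond control limits, cut at about 13% in these data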
ADAM10 inh: human ADAM10 inhibitors, primary screen, biochemical, QFRET, HTS; 370,000 compounds, 0.62% hits; inhibition, % at 7 µM; Disintegrin and metalloproteinase domain-containing protein 10 (Homo sapiens), O14672; recombinant ADAM10, EDANS/DABCYL FRET peptide cleavage, 3 h;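 active = inhibition above a per-campaign cutoff equal to the mean of compounds falling between control-based bounds plus 3 SD, cut at about 20% in these data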;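 note: 0% = DMSO wells while the 100% control is not disclosed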
Target sequence (O14672 214-748 limits assumed): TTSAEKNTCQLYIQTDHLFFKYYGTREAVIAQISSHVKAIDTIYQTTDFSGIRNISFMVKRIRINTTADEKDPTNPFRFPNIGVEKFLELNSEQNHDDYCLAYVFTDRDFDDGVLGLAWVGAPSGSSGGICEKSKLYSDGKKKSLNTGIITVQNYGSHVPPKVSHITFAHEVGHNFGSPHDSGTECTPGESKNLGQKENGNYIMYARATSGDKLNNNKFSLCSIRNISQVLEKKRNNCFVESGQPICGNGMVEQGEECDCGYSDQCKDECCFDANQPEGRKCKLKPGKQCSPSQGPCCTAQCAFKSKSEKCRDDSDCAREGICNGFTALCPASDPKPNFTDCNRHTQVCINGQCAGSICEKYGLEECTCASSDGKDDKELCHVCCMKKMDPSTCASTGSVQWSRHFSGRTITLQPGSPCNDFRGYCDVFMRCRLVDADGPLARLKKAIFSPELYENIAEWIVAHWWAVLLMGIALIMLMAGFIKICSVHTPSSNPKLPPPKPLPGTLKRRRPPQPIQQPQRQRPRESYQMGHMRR
GC-A act: GC-A stimulated cGMP production enhancers – HEK293 GC-A cells, cGMP TR-FRET, EC30 ANP, primary screen; activation, % at 10 µM; 370,000 compounds, 0.14% hits; Atrial natriuretic peptide receptor 1 (Homo sapiens), P16066; 0% at EC30 ANP, 100% saturating ANP; in the data active = activation above about 40%
ADAM10 confirm: human ADAM10 inhibitors, confirmation, biochemical, QFRET, triplicate | shares compounds with ADAM10 inh | ADAM10 QFRET peptide cleavage, EDANS fluorescence | inhibition, % at 6.95 µM | 2,100 compounds, 1% hits;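 active = inhibition above about 20% chosen separately for each screening run, limit read from the data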;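 note: 0% = DMSO wells and 100% = marimastat wells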
ADAM17 ctr: ADAM17 inhibitors, counter-screen for ADAM10 exosite inhibitor project, biochemical, QFRET, high throughput | inhibition, % at 6.95 µM | shares compounds with ADAM10 inh | 2,100 compounds, 0.5% hits | ADAM17 QFRET peptide cleavage, EDANS fluorescence | AID 743214, 2013;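 active = mean triplicate inhibition above the solvent-only control wells' mean plus 3 SD, cut at about 12% in these data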;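 note: 0% = DMSO wells and 100% = marimastat wells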
Active calls of the source: *.

How did O=C(CNC(=O)c1nc[nH]c1C(=O)N1CCNCC1)OCc1ccccc1 do in these assays?
GC-B act: 0.3; ADAM17 inh: -0.3; KLK7 zymogen act: -0.2; ADAM10 inh: -2.3; GC-A act: 4.6

How did COc1ccc(-c2n[nH]c(C(F)(F)F)c2-c2cc3ccccc3o2)c(O)c1 do in these assays?
GC-B act: 4.0; ADAM17 inh: 4.1; KLK7 zymogen act: -2.3; ADAM10 inh: 21.6*; GC-A act: 7.6; ADAM10 confirm: 20.8*; ADAM17 ctr: 10.2

How did COc1ccc(CN(C)CC(=O)NC(=O)NC2CCCCC2)cc1 do in these assays?
GC-B act: 0.3; ADAM17 inh: -3.3; KLK7 zymogen act: -0.8; ADAM10 inh: 20.9*; GC-A act: 1.7; ADAM10 confirm: 0.3; ADAM17 ctr: 0.0

How did O=C(N[C@@H](Cc1ccccc1)C(=O)OCc1ccccc1)c1nc[nH]c1C(=O)NCc1ccccc1 do in these assays?
GC-B act: 5.0; ADAM17 inh: 8.1; KLK7 zymogen act: 0.9; ADAM10 inh: 21.4*; GC-A act: -1.3; ADAM10 confirm: 6.9; ADAM17 ctr: 2.3

Results for O=C(Nc1ccc(Oc2ccc3ccccc3c2)cc1)c1ccco1 ?
GC-B act: 2.3; ADAM17 inh: 1.9; KLK7 zymogen act: 0.0; ADAM10 inh: 22.6*; GC-A act: 7.3; ADAM10 confirm: 9.2; ADAM17 ctr: 2.9

How did CCOC(=O)C1(C)NC(c2cccs2)C2C(=O)N(c3ccc(C)cc3)C(=O)C21 (stereo not given) do in these assays?
GC-B act: 3.3; ADAM17 inh: -1.3; KLK7 zymogen act: 0.7; ADAM10 inh: 0.0; GC-A act: -2.1

How did CCN(c1ccccc1)S(=O)(=O)c1cc(C(=O)Nc2ccc(F)c(F)c2)ccc1F do in these assays?
GC-B act: -1.8; ADAM17 inh: 8.5; KLK7 zymogen act: 0.0; ADAM10 inh: 25.7*; GC-A act: 2.2; ADAM10 confirm: 7.7; ADAM17 ctr: 3.1

Results for c1ccc(CN2c3ccccc3-c3nc4ccccc4n3C2c2ccccn2)cc1 (stereo not given) ?
GC-B act: -5.1; ADAM17 inh: inactive; KLK7 zymogen act: -8.4; ADAM10 inh: inactive; GC-A act: -17.0

Results for COc1cccc(-c2cnc(C(O)c3cccc(OC)c3)[nH]2)c1 (stereo not given) ?
GC-B act: 2.2; ADAM17 inh: -1.7; KLK7 zymogen act: 0.3; ADAM10 inh: -1.4; GC-A act: 2.5

What do the screens show for `CCN(CC)S(=O)(=O)c1cccc(-c2n[nH]c(=S)n2/N=C/c2ccc(OC(F)F)cc2)c1`?
GC-B act: -14.9; ADAM17 inh: 8.0; KLK7 zymogen act: -0.8; ADAM10 inh: 20.4*; GC-A act: 2.4; ADAM10 confirm: 5.9; ADAM17 ctr: 3.3

What do the screens show for `N=c1c2c(ccn1Cc1ccccc1)Oc1ccc3ccccc3c1C2c1ccccc1` (stereo not given)?
GC-B act: -8.2; ADAM17 inh: 7.4; ADAM10 inh: 17.9; GC-A act: -21.5

Results for Cc1ccc(C(=O)COC(=O)c2cccc(NC(=O)c3ccc([N+](=O)[O-])cc3[N+](=O)[O-])c2)cc1 ?
GC-B act: -3.7; ADAM17 inh: 4.4; KLK7 zymogen act: -0.6; ADAM10 inh: 25.0*; GC-A act: 1.3; ADAM10 confirm: 6.1; ADAM17 ctr: 1.5

How did Cc1ccc(CCNC(=O)c2coc3nc4ccccc4nc23)cc1 do in these assays?
GC-B act: -14.2; ADAM17 inh: -72.8; KLK7 zymogen act: 3.4; ADAM10 inh: -251.6; GC-A act: -1.2

Results for Cc1ccc(S(=O)(=O)N(C)c2c(C)ccc(S(=O)(=O)N3CCN(C)CC3)c2C)cc1 ?
GC-B act: -1.1; ADAM17 inh: -3.1; KLK7 zymogen act: 0.7; ADAM10 inh: -1.1; GC-A act: -2.6

How did CC(=O)NC(Cc1ccc(O)cc1)C(=O)NN (stereo not given) do in these assays?
GC-B act: 2.6; ADAM17 inh: -4.1; KLK7 zymogen act: 0.3; ADAM10 inh: 1.1; GC-A act: 1.7

What do the screens show for `O=C1c2ccccc2C(=O)N1CCc1c(-c2ccccc2)[nH]c2ccccc12`?
GC-B act: -3.2; ADAM17 inh: 5.5; KLK7 zymogen act: -0.3; ADAM10 inh: 20.0*; GC-A act: -0.1; ADAM10 confirm: 6.6; ADAM17 ctr: 1.9

Results for COc1ccc(N2CCN(C(=O)CN(c3ccc(OC)cc3)S(=O)(=O)c3ccccc3)CC2)cc1 ?
GC-B act: 3.5; ADAM17 inh: 1.3; KLK7 zymogen act: -0.2; ADAM10 inh: 20.6*; GC-A act: -3.1; ADAM10 confirm: 3.4; ADAM17 ctr: -0.5

What do the screens show for `O=C(NNC(=O)c1cc(-c2ccc(Cl)cc2)nc2ccccc12)c1csc(N2CCOCC2)n1`?
GC-B act: -6.2; ADAM17 inh: 7.0; KLK7 zymogen act: -2.4; ADAM10 inh: 28.7*; GC-A act: 3.5; ADAM10 confirm: 12.2; ADAM17 ctr: 4.8

What do the screens show for `COC(=O)C1=C(C)N(Cc2cccc(C(F)(F)F)c2)C(=NCC2CC2)NC1c1cccc(C(F)(F)F)c1` (stereo not given)?
GC-B act: -16.6; ADAM17 inh: 0.7; KLK7 zymogen act: 0.9; ADAM10 inh: 0.3; GC-A act: -23.5

What do the screens show for `N#C/C(=N\Nc1cccc(Cl)c1)C(=O)c1ccccc1`?
GC-B act: -0.5; ADAM17 inh: 8.1; KLK7 zymogen act: -0.5; ADAM10 inh: 20.4*; GC-A act: 6.0; ADAM10 confirm: -1.0; ADAM17 ctr: -0.8

How did Cc1cccc(NC(=O)/C(C#N)=C/c2cn(CC(=O)NCc3ccco3)c3ccccc23)c1 do in these assays?
GC-B act: -3.5; ADAM17 inh: 0.5; KLK7 zymogen act: -0.6; ADAM10 inh: 3.9; GC-A act: -1.0

Results for C[n+]1cc(C(O)(c2ccccc2)c2ccccc2)n2ccccc21 ?
GC-B act: 0.6; ADAM17 inh: -0.1; ADAM10 inh: 2.2; GC-A act: 0.7

How did O=C(NCc1nc2ccccc2[nH]1)C1=C[C@H](c2coc3ccccc3c2=O)C[C@H](OCc2ccc(CO)cc2)O1 do in these assays?
GC-B act: -1.8; ADAM17 inh: 5.5; KLK7 zymogen act: 0.5; ADAM10 inh: 24.1*; GC-A act: -0.5; ADAM10 confirm: 3.2; ADAM17 ctr: 1.1
